Active and inactive are the calls of the source. Rule as the data show it: active = inhibition above about 30%; inactive = the rest.
assay: growth suppression of yeast trafficking mutant, preliminary HTS, modulators of trafficking downstream of Golgi apparatus project, 1536-format plate, OD 615 nm (AID 637); conditions: yeast transport mutant growth, absorbance 615 nm, 18 h; hits give high values

inhibition, inactive:
O=C1C2ON(c3ccc(Cl)cc3)C(c3ccco3)C2C(=O)N1c1ccccc1 (stereo not given) -3.61%
CCOC(=O)N1CCN(C(=O)c2ccc3c(=O)n(Cc4ccc(OC)cc4)c(=S)[nH]c3c2)CC1 -5.08%
O=C(O)/C=C/c1ccc(O)c(O)c1 1%
COC(=O)Nc1sc2c(c1C(N)=O)CCCCCC2 5.25%
CC1(C)NC(=O)N(CC(O)CN2CCCC2)C1=O (stereo not given) -2.79%
Cc1cc(=O)n2nc(N3CCCC(C(=O)N4CCc5ccccc54)C3)sc2n1 (stereo not given) 1.64%
CCN(CC)S(=O)(=O)c1cccc(-c2nnc(SCCOc3ccccc3C)o2)c1 8.36%
CCOC(=O)CSC1=C(C#N)C(c2ccc3c(c2)OCO3)CC(=O)N1 (stereo not given) -2.36%
N#CC1=C(N)OC2=C(CCC/C2=C/c2ccoc2)C1c1ccoc1 (stereo not given) 0.18%
O=C(NCc1ccc2c(c1)OCO2)C1CCC(CNS(=O)(=O)c2ccccc2)CC1 (stereo not given) 1.15%
COC(=O)CCN(C(=O)c1ccc2c(c1)OCO2)c1ccccn1 0.55%
CC1CCCc2sc3nc(NCc4ccco4)n4ncnc4c3c21 (stereo not given) 20.3%
CCC(=O)OC1(C#CCOc2ccc(OC)cc2)CCN(C)CC1 1.64%
O=C(CCCCn1c(=O)c2ccccc2n(Cc2ccc(Cl)cc2)c1=O)NCc1ccco1 -2.95%
CC1CNCCN1S(=O)(=O)c1cccc2cnccc12 (stereo not given) -1.83%
CN(Cc1ccccc1)C(=O)c1cc(-c2ccc(Br)cc2)on1 -3.45%
CCOc1ccc2nc(SCC(=O)Nc3ncccn3)[nH]c2c1 3.45%
CCCC(=O)Nc1nnc(CC(=O)N2CCCC2)s1 -5.27%
Cc1csc(SCCn2c(N3CCCC3)nc3c2c(=O)[nH]c(=O)n3C)n1 -2.55%
Cc1ccccc1NC(=O)CN1CCC(NC(=O)Nc2ccccc2)CC1 -3.64%
COc1cc2c(=O)nc3n(c2cc1OC)C(c1ccccc1)N=C(N)N3 (stereo not given) 20.2%
CCOC(=O)c1[nH]c2cc(OC)c(OC)cc2c1NC(=O)C(C)N1CCN(Cc2ccccc2)CC1 (stereo not given) -5.09%
O=C(Nc1ncnc2sc3c(c12)CCC3)c1ccco1 0.55%
CC(C)(C#N)Nn1cnnc1 4.18%
CCC1CCCCN1CCCNC(=O)c1ccc(CS(=O)(=O)Cc2ccccc2F)o1 (stereo not given) 2.73%
COc1cccc(OCc2nnc(SCC(=O)OCc3ccccc3)o2)c1 -3.09%
CC(=O)[C@H]1[C@H](C#N)C[C@H]2[C@@H]3CC=C4C[C@@H](O)CC[C@]4(C)[C@H]3CC[C@@]21C 7.33%
Cc1ccc(CNc2cc(-c3nn4c(C)nnc4s3)ccc2C)s1 12.3%
Cn1c(=O)c2c(nc(Br)n2CCSc2nnnn2-c2ccccc2)n(C)c1=O -7.27%
COc1ccc(NS(=O)(=O)c2ccc(N)cc2)nn1 0%
CC(=O)NCCC(=O)Nc1ccc(C)c(F)c1 3.09%
Clc1ccccc1CN1CCc2sccc2C1 8.17%
Cn1c(=O)[nH]c(=O)c2c1nc(Br)n2Cc1ccccc1F 3.87%
Cc1cc(NC(=O)CSc2nc(C3CC3)nc3sc4c(c23)CCC(C)C4)no1 (stereo not given) -0.18%
Cc1csc(NC(=O)c2cccs2)n1 1.48%
O=C(NC1CCCC1)C(NS(=O)(=O)c1cccc2nsnc12)c1ccccc1 (stereo not given) 8.18%
O=C(CSc1nnc(Cc2ccccc2)n1-c1cccc(Cl)c1)N1CCOCC1 -7.64%
Cc1ccc(-n2c(C)cc3c2CCCC3=O)cc1 -3.09%
COc1ccc(-n2c(SCC(N)=O)nc3sc4c(c3c2=O)CCN(C)C4)cc1 -1.94%
CCOC(=O)C1CCN(C(=O)Nc2ccc3nc(C)c(C)nc3c2)CC1 -1.09%
